# FMDV inh – High Throughput Screening for Foot and Mouth Disease Virus Antivirals; FMDV antiviral cell-based qHTS; Potency, µM (highest dose often 57.9 µM), for the others: top-dose activity change, negative = inhibition, most hits filed as inhibitors; actives 1.2% (n = 410,000); AID 1159524, 2015; calls by dose curve; tested in HEK293T cells; further: read-out not given here; potency means the concentration at half of the fitted maximal effect; nearly all actives have a fitted effect of over 45% in size
# HCV inhibitor – qHTS Assay for Inhibitors of Hepatitis C Virus (HCV) | Potency, µM (titrated, usually from 41.8 µM), for the others: at the highest dose activity change, negative = inhibition, hits mostly inhibitors | actives 3.4% (n = 340,000) | AID 651820, 2012 | Huh7.5.1 HCVcc-Cre infection, luciferase reporter, 44 h; active means well fitted inhibition curve with a large enough effect; inconclusive means small, poorly fitted or top-dose-only effect, or another doubt; inactive means no such curve, though single readings can be large or run the other way; further: potency means the concentration at half of the fitted maximal effect
#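 Cells (1,000/well) were plated 4 h before compound, then infected with HCVcc-Cre virus (~0.5 moi). After 44 h further culture, infection was read as luciferase luminescence following a 15 min substrate incubation at room temperature.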
# Marburg entry inh – qHTS for inhibitors of binding or entry into cells for Marburg Virus; Marburg virus pseudotyped entry inhibition, cell reporter; Potency, µM (top dose mostly 37.8 µM), for inactives: at the highest dose activity change, negative = inhibition, most hits filed as inhibitors; actives 1.8% (n = 300,000); AID 540276, 2011; calls by dose curve; tested in HEK293 cells; further: potency means the concentration at half of the fitted maximal effect
# Lassa entry inh – qHTS for Inhibitors of binding or entry into cells for Lassa Virus; Lassa virus pseudotype entry inhibition, cell reporter; Potency, µM (series often up to 37.9 µM), without a hit: at the top dose activity change, negative = inhibition, actives largely listed as inhibitors; actives 1.2% (n = 300,000); calls by dose curve; tested in HEK293 cells; further: potency means the concentration at half of the fitted maximal effect; nearly all actives have a fitted effect of over 50% in size
# HCMV antiviral – qHTS Assay for inhibitors of the human cytomegalovirus (HCMV). HFF cells, HCMV-luciferase reporter, 72 h; stronger effect = lower value. activity change, negative = inhibition, % at 57.5 µM. actives 4.5% (n = 410,000). AID 1259415, 2018; in the data active means activity change below about -60%; inconclusive means no clear call, values can overlap the other calls; inactive means above about -39%
#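 Two compound doses tested in HFFs infected with HCMV-luciferase, MOI 1 PFU/cell, 72 h at 37C. Lysate luminescence read with OneGlo; data normalized against buffer-only and 10uM Salinomycin inhibitor controls.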
# Starred values were filed as active, the others as inactive; ? = inconclusive; / = not tested or not shown; ! = not active in a repeat; [ ] = another dose, or the depositor's remark. Most compounds without a hit are left out; they make up all but 7.9% or so of the library. On the % scale 0 is the no-effect control and ±100 the full control effect.
SMILES,FMDV inh,HCV inhibitor,Marburg entry inh,Lassa entry inh,HCMV antiviral
Cc1cccc(N2CCN(C(=O)CSc3nc4ccccc4nc3N3CC(C)OC(C)C3)CC2)c1C (stereo not given),?,6.3µM*,?,?,-5
C=C1C[C@@]2(C)CCCC3=CC(=O)C=C[C@@]32c2ccc(OC)c(OC)c21,/,/,/,/,-4
O=C(c1ccc(F)c(S(=O)(=O)N2CCOCC2)c1)N1CCN(c2ccc(F)cc2)CC1,-18%,19%,/,/,-65*
O=C(c1ccc(F)cc1)c1cc2ccc(O)cc2oc1=O,9%,24%,?,8%[46.1 µM],-6
CCCCN(C)CCCNC(=O)c1cn(CC)c2ccc(S(=O)(=O)N3CCc4ccccc4C3)cc2c1=O,-17%,?,5.6µM*,-13%,-68*!
CCN(C(=O)c1ccc(=O)[nH]c1)c1c(N)n(Cc2ccccc2)c(=O)[nH]c1=O,-7%,10%,/,/,-40
CCOC(=O)Cn1c(CN(C)Cc2ccccc2)nc2c1c(=O)n(C)c(=O)n2C,14µM*,?,-11%,1%,-8
CC[N+]1(C)[C@@H]2CC[C@H]1CC(OC(=O)[C@H]1CCC(C(=O)OC3C[C@H]4CC[C@@H](C3)[N+]4(C)CC)(c3ccccc3)c3ccccc31)C2 (stereo not given in full),-25%,-9%,/,/,-69*
CCN(CC)c1ccc(/C=N/NC(=S)NCc2ccccc2)c(O)c1,-34%,-28%,?,?,-63*
CC(C)c1ccc(NC(=O)C(NS(=O)(=O)c2ccc3c(c2)CCC(=O)N3)c2ccccc2)cc1 (stereo not given),0%,/,-17%[46.1 µM],-2%[46.1 µM],35
COc1ccccc1CNC(=O)Cn1ncc2c3ccccc3n(Cc3ccccc3C)c2c1=O,-3%,/,-14%[46.1 µM],0%[46.1 µM],-8
CCCCCN1C(C(=O)c2ccccc2)=C(NC(=O)c2ccccc2Cl)c2ccccc2S1(=O)=O,-12%,/,-4%[46.1 µM],?,-1
Cc1ccc(Cl)cc1NC(=O)Nc1nnc(N2CCCC(C)C2)s1 (stereo not given),-5%,/,?,2%[46.1 µM],13
COC(=O)Nc1cc([N+](=O)[O-])ccc1OC,21%,?,1%,16%,8
Cc1cc(NC(=O)Nc2ccc3c(ccn3C)c2)sn1,45%,0.56µM*,?,?,-5
COc1ccccc1NS(=O)(=O)c1cc(NC(=O)Nc2ccc(Cl)cc2Cl)ccc1N1CCCCC1,55%,?,?,?,-62*
CCS(=O)(=O)N1CCC(C(=O)NCc2ccc3c(c2)OCO3)CC1,4%,14%,-2%,7%,20
CCCN1CCN(C(=O)Cn2ncc3c4ccccc4n(Cc4cccc(Cl)c4)c3c2=O)CC1,-12%,/,-3%[46.1 µM],13%[46.1 µM],-17
COc1ccc(CCNc2ccc(S(=O)(=O)N3CCCC3)cc2[N+](=O)[O-])cc1,?,?,-5%,?,-62*
CC(=O)c1c(C)[nH]c(C(=O)CSc2nnc(-c3cccs3)n2Cc2ccccc2)c1C,-28%,2.8µM*,?,?,-13
COCCNC(=O)c1[nH]c2cc(C)ccc2c1Sc1ccc(Cl)cc1,8%,/,8%[46.1 µM],7%[46.1 µM],-2
COc1ccc(C(=O)N2CCn3c(nnc3C(=O)N3CCCCC3)C2)cc1,/,/,/,/,8
CSc1cccc(NC(=O)Cn2ncn3c(cc4ccccc43)c2=O)c1,3%,/,?,/,33
Nc1c(C(=O)Nc2ccc(S(=O)(=O)N3CCCC3)cc2)sc2nc3cc4c(cc3cc12)CCC4,26%,?,?,?,?
Cn1cncc1C#Cc1c(-c2ccc(S(C)(=O)=O)cc2)sc2ccccc12,?,4%,/,/,-29
SMILES,FMDV inh,HCV inhibitor,Marburg entry inh,Lassa entry inh,HCMV antiviral
Cc1c(C(=O)NCc2ccc3c(c2)OCO3)oc2ccc(S(=O)(=O)N3CCCCCC3)cc12,?,?,13µM*,-27%,-32
Cc1c(NC(=O)Nc2ccccc2C(F)(F)F)sc2nc3n(c(=O)c12)CCC(C)CC3 (stereo not given),-18%,/,19%[46.1 µM],/,1
COC(=O)c1cccc(NC(=O)/C=C/c2ccc3c(c2)OCO3)c1,-3%,?,?,11µM*,-3
Cc1ccc(NC(=O)c2oc3ccccc3c2NC(=O)C2CC2)cc1,-10%,-2%,/,/,?
O=C1/C(=C/c2ccc([N+](=O)[O-])cc2)C=C(c2ccccc2)N1c1ccc(O)cc1,?,?,-29%,?,-83*
CCCc1c(-c2ccc(F)cc2F)ncn1Cc1cccc(-c2ccccc2)c1,?,/,/,/,-87*
CCc1ccc(NC(=S)NC2CC3CCCC(C2)N3Cc2ccccc2)cc1 (stereo not given),-15%,10µM*,10µM*,?,?
Cc1sc(NC(=O)CCl)c(C(=O)c2ccccc2)c1C,?,?,2%,?,-23
COc1ccc(CC(=O)Nc2ccc3c(c2)CCC3)cc1OC,?,?,?,11µM*,-21
Nc1ccccc1C#CC(=O)c1ccccc1,?,?,/,/,-100*
COC(=O)c1ccc(CN2C(=O)[C@]3(OCCC=C[C@@H]3C)c3cc(OC)ccc32)cc1,/,/,-23%[14.2 µM],/,/
Cc1cc(-n2c(SCc3ccccc3F)nc3[nH]ncc3c2=O)ccc1Cl,-18%,/,/,4%[46.1 µM],-64*
Cc1c(C(=O)NCCN2CCC(c3ccccc3)CC2)cnn1-c1nccc(-c2cccs2)n1,-10%,/,/,/,/
Cc1nn(C(=O)c2ccccc2)c(C)c1Sc1ccc(Cl)cc1,28µM*,/,/,0%[46.1 µM],-74*
CCN1CCN(Cc2ccc(NC(=O)c3ccc(C)c(NC(=O)c4nccnc4N)c3)cc2C(F)(F)F)CC1,-3%,10µM*,/,/,-73*
CCCCCCCCOC(=O)c1cc([N+](=O)[O-])c(Sc2ncnc3nc[nH]c23)c([N+](=O)[O-])c1,?,10%,?,11µM*,?
O=C(CSc1ccccc1)NCc1ccc2c(c1)CCN2C(=O)c1ccc(Cl)cc1,0%,/,/,?,-16
O=C(Nc1ccc(Cl)cc1)Nc1cccc(C(=O)O)c1,8.9µM*,19%,0.92µM*,0.33µM*,16
COc1ccc(-c2sc3ccccc3c2C#CCCO)cc1,-12%,?,/,/,93
O=C1N(Cc2cccnc2)C[C@@H]2C[C@@H](c3cccc(OC4CCCC4)c3)N3CCC[C@@]123,13%,13µM*,21%[46.1 µM],3%[46.1 µM],?
Cc1cc(C(F)(F)F)n2nc(-c3cccs3)cc2n1,13%,9%,?,0%,26
CCCCn1c(O)c(C(C)=NCc2cc(OC)cc(OC)c2)c(=O)[nH]c1=O,-7%,?,-21%,-1%,-10
COc1ccc(NC(=O)CCn2c(=S)[nH]c3ccccc3c2=O)cc1,-6%,-9%,?,-22%[46.1 µM],-61*
